# This is part of a sample that, as a whole, favours compounds with a hit. Of some 83,000 tested, about 20% had one in any assay.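 For each line, cells grew in 96-well plates with the test compound present at a single concentration for 48 hours.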 Unmarked numbers belong to inactive results. Activity calls are given as the source filed them. The calls were made as follows: active = growth percent below 10; inactive = the rest.
# Tested on: UACC-257 melanoma
# Assay: NCI-60 one-dose screen, 48 h (100 = growth as untreated, 0 = no growth, -100 = all killed)
# Conditions: 10 µM unless noted
row,SMILES,growth
1,Fc1ccc(C2=NN(c3ccccc3)C(c3sc(N(CCCl)CCCl)nc3Cl)C2)cc1 (centres undefined),86.7%
2,CC[C@H](C)[C@H](NC(=O)Nc1ccccc1)C(=O)N(C)[C@H](C[C@@H](OC(C)=O)c1nc(C(=O)N[C@@H](Cc2ccccc2)C[C@H](C)C(=O)OC)cs1)C(C)C,60.6%
3,c1ccc(CCN2CCCCC2Cc2ccccc2)cc1 (centres undefined),98.5%
4,CC(=O)O[C@H]1CCC2(C)C(=CCC3C2CCC2(C)/C(=N/OC(=O)c4ccc(N(CCCl)CCCl)cc4)CCC32)C1 (some centres undefined),97.2%
5,O=C(N/N=C/c1ccc(N(CCCl)CCCl)cc1)c1cc(=O)[nH]c(=O)[nH]1,101%
6,O=[As]c1ccc(C(=O)c2ccc(Oc3ccccc3)cc2)cc1 (centres undefined),-99.4% (active)
7,O=[N+]([O-])c1cc([N+](=O)[O-])c(Cl)c(Cl)c1Cl,20.4%
8,Cc1cc(NC(=O)NCCOc2ccc(N3C(N)=NC(N)=NC3(C)C)cc2Cl)ccc1S(=O)(=O)F,32.2%
9,COc1ccc2c(c1)NC1=C(C(=O)OC1)C2c1cc(OC)c(OC)c(OC)c1 (centres undefined),62.4%
10,C=CCc1ccc(OC(=O)Cc2ccccc2)c(OC)c1,120%
11,CC(C)(O)/C=C/C(=O)[C@](C)(O)[C@H]1[C@H](O)C[C@@]2(C)[C@@H]3CC=C4[C@@H](C=C(O)C(=O)C4(C)C)[C@]3(C)C(=O)C[C@]12C,0.414% (active)
12,C[C@]12CCc3sc(-c4ccc(Cl)cc4)nc3C1=CC[C@@H]1[C@@H]2CC[C@]2(C)C(=O)CC[C@@H]12,99%
13,C=CCC1(CC)C(=O)NC(=S)NC1=O,105%
14,NC(Cc1ccc2c(c1)OCO2)c1ccc2c(c1)OCO2 (centres undefined),103%
15,O=C(CF)N(O)c1ccc(/C=C/c2ccccc2)cc1,-7.11% (active)
16,COc1ccc(/C=C(/C(=O)N2CCCC2)c2cc(OC)c(OC)c(OC)c2)cc1N,53.8%
17,Nc1nc(N)c(-c2ccc(Cl)c(Cl)c2)c(/C=C/c2ccc(S(=O)(=O)F)cc2)n1,76.3%
18,Nc1c(Br)cc([N+](=O)[O-])cc1[N+](=O)[O-],100%
19,Oc1ccc(O)c2c1C1(Cl)C(Cl)=C(Cl)C2(Cl)C1(Cl)Cl,46.6%
20,CN(C)P1(N(C)C)=NP(N(C)C)(N(C)C)=NP(N(C)C)(N(C)C)=N1,93.6%

row,SMILES,growth
1,CCCCNCCc1ccccn1,94.5%
2,CNC(=O)Oc1cccc(OC)c1,112%
3,C=C=[CH][Sn]([c]1ccccc1)([c]1ccccc1)[c]1ccccc1,-37.2% (active)
4,NC(=O)SCC(=O)Nc1ccc([As](=O)(O)O)cc1,74.1%
5,C[C@]12CC[C@H]3[C@@H](C[C@@H]4N=C(c5ccc(O)cc5)S[C@@]45C[C@H](O)CC[C@]35C)[C@@H]1CC[C@@H]2O,66.2%
6,CC1(C)N=C(N)N=C(N)N1c1ccc(CCCCc2ccc(S(=O)(=O)F)cc2)cc1,39.1%
7,Nc1c(Br)cc2c3c(cccc13)-c1ccccc1-2,88.4%
8,COc1cc2c(cc1OC)CN(C)C(C)C2 (centres undefined),104%
9,CC(C)C1c2ccc(O)cc2Oc2nc(N)c(C#N)c(N)c21 (centres undefined),105%
10,c1ccc2nc(OCCN3CC3)ccc2c1,59%
11,CC1(C)N=C(N)N=C(N)N1c1ccc(CNC(=O)Nc2ccc(S(=O)(=O)F)c(Cl)c2)c(Cl)c1,23%
12,c1ccc(-c2ccc3ccccc3[o+]2)cc1,98%
13,CSc1ccccc1NP1(=O)OCC(C)([N+](=O)[O-])CO1 (centres undefined),106%
14,CC1COC(=O)C1 (centres undefined),104%
15,COc1ccc(/C=C\c2cc(OC)c(OC)c(OC)c2)cc1N/C=C\C(=O)c1c[nH]c2ccccc12,78.2%
16,CCCC(C)(C)c1ccc2c(c1)OC(C)(C)[C@@H]1CC=C(C)C[C@@H]21,93.1%
17,OC1(c2ccc(Cl)cc2Cl)c2ccccc2C2=NCCN21 (centres undefined),86.2%
18,CC1(CF)NC(=O)NC1=O (centres undefined),97.2%
19,O=C(Nc1ccc(S(=O)(=O)F)cc1)Oc1ccccc1,111%

# Tested on: M14 melanoma
# Assay: as above
# Conditions: 10 µM unless noted
row,SMILES,growth
1,Fc1ccc(C2=NN(c3ccccc3)C(c3sc(N(CCCl)CCCl)nc3Cl)C2)cc1 (centres undefined),92.2%
2,CC[C@H](C)[C@H](NC(=O)Nc1ccccc1)C(=O)N(C)[C@H](C[C@@H](OC(C)=O)c1nc(C(=O)N[C@@H](Cc2ccccc2)C[C@H](C)C(=O)OC)cs1)C(C)C,-7.55% (active)
3,c1ccc(CCN2CCCCC2Cc2ccccc2)cc1 (centres undefined),94.7%
4,CC(=O)O[C@H]1CCC2(C)C(=CCC3C2CCC2(C)/C(=N/OC(=O)c4ccc(N(CCCl)CCCl)cc4)CCC32)C1 (some centres undefined),59.4%
5,O=C(N/N=C/c1ccc(N(CCCl)CCCl)cc1)c1cc(=O)[nH]c(=O)[nH]1,103%
6,O=[As]c1ccc(C(=O)c2ccc(Oc3ccccc3)cc2)cc1 (centres undefined),-94.1% (active)
7,O=[N+]([O-])c1cc([N+](=O)[O-])c(Cl)c(Cl)c1Cl,-8.63% (active)
8,Cc1cc(NC(=O)NCCOc2ccc(N3C(N)=NC(N)=NC3(C)C)cc2Cl)ccc1S(=O)(=O)F,32.1%
9,COc1ccc2c(c1)NC1=C(C(=O)OC1)C2c1cc(OC)c(OC)c(OC)c1 (centres undefined),6.44% (active)
10,C=CCc1ccc(OC(=O)Cc2ccccc2)c(OC)c1,106%
11,CC(C)(O)/C=C/C(=O)[C@](C)(O)[C@H]1[C@H](O)C[C@@]2(C)[C@@H]3CC=C4[C@@H](C=C(O)C(=O)C4(C)C)[C@]3(C)C(=O)C[C@]12C,-75.3% (active)
12,C[C@]12CCc3sc(-c4ccc(Cl)cc4)nc3C1=CC[C@@H]1[C@@H]2CC[C@]2(C)C(=O)CC[C@@H]12,97.6%
13,C=CCC1(CC)C(=O)NC(=S)NC1=O,115%
14,NC(Cc1ccc2c(c1)OCO2)c1ccc2c(c1)OCO2 (centres undefined),102%
15,O=C(CF)N(O)c1ccc(/C=C/c2ccccc2)cc1,43.2%
16,COc1ccc(/C=C(/C(=O)N2CCCC2)c2cc(OC)c(OC)c(OC)c2)cc1N,11.7%
17,Nc1nc(N)c(-c2ccc(Cl)c(Cl)c2)c(/C=C/c2ccc(S(=O)(=O)F)cc2)n1,89.4%
18,Nc1c(Br)cc([N+](=O)[O-])cc1[N+](=O)[O-],113%
19,Oc1ccc(O)c2c1C1(Cl)C(Cl)=C(Cl)C2(Cl)C1(Cl)Cl,32.6%
20,CN(C)P1(N(C)C)=NP(N(C)C)(N(C)C)=NP(N(C)C)(N(C)C)=N1,101%

row,SMILES,growth
1,CCCCNCCc1ccccn1,99.6%
2,CNC(=O)Oc1cccc(OC)c1,107%
3,C=C=[CH][Sn]([c]1ccccc1)([c]1ccccc1)[c]1ccccc1,-66.1% (active)
4,NC(=O)SCC(=O)Nc1ccc([As](=O)(O)O)cc1,89.7%
5,C[C@]12CC[C@H]3[C@@H](C[C@@H]4N=C(c5ccc(O)cc5)S[C@@]45C[C@H](O)CC[C@]35C)[C@@H]1CC[C@@H]2O,60.5%
6,CC1(C)N=C(N)N=C(N)N1c1ccc(CCCCc2ccc(S(=O)(=O)F)cc2)cc1,27.6%
7,Nc1c(Br)cc2c3c(cccc13)-c1ccccc1-2,58.5%
8,COc1cc2c(cc1OC)CN(C)C(C)C2 (centres undefined),100%
9,CC(C)C1c2ccc(O)cc2Oc2nc(N)c(C#N)c(N)c21 (centres undefined),129%
10,c1ccc2nc(OCCN3CC3)ccc2c1,86.5%
11,CC1(C)N=C(N)N=C(N)N1c1ccc(CNC(=O)Nc2ccc(S(=O)(=O)F)c(Cl)c2)c(Cl)c1,29.4%
12,c1ccc(-c2ccc3ccccc3[o+]2)cc1,96.8%
13,CSc1ccccc1NP1(=O)OCC(C)([N+](=O)[O-])CO1 (centres undefined),101%
14,CC1COC(=O)C1 (centres undefined),102%
15,C[CH2][Pb]([CH2]C)([CH2]C)[O]C(=O)COc1ccccc1,14.6%
16,COc1ccc(/C=C\c2cc(OC)c(OC)c(OC)c2)cc1N/C=C\C(=O)c1c[nH]c2ccccc12,11.3%
17,CCCC(C)(C)c1ccc2c(c1)OC(C)(C)[C@@H]1CC=C(C)C[C@@H]21,99.7%
18,OC1(c2ccc(Cl)cc2Cl)c2ccccc2C2=NCCN21 (centres undefined),102%
19,CC1(CF)NC(=O)NC1=O (centres undefined),104%
20,O=C(Nc1ccc(S(=O)(=O)F)cc1)Oc1ccccc1,110%
